Bioassay records (PubChem BioAssay)
This is a sample that favours compounds with a hit; in the whole collection about 19% have one here.
KB-3-1 tox: KB-3-1 parental cell cytotoxicity. KB-3-1 viability, CellTiter-Glo ATP luminescence, 72 h. Potency, µM (doses to about 46.1 µM), hits mostly cytotoxic. AID 1347075. 1.4% of 400,000 active; also: nearly all actives have a fitted effect of over 60% in size
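Multi-concentration cytotoxicity screen in KB-3-1 cells grown in DMEM lacking phenol red with 10% FBS. After 72 h at 37 °C with compound, ATP-dependent luminescence was recorded.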
HT1080-NT tox: kills 2HG-producing HT-1080-NT fibrosarcoma cells; HT-1080-NT fibrosarcoma viability, CellTiter-Glo ATP luminescence, 48 h; Potency, µM (series often up to 46.1 µM), for inactives: at the top dose activity, negative = less viability, actives largely listed as cytotoxic; 1.6% of 360,000 active;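 also: NT is the 2HG producing partner of a matched IDH1 knockdown line; 0% = DMSO-treated cells and -100% = media-only wells without cells; nearly all actives have a fitted effect of over 55% in size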
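Read-out is CellTiter-Glo luminescence after 10 minutes at room temperature, following 48 hours' compound treatment of HT-1080-NT cells (750 cells/well, RPMI, 5% FBS, 37 degrees C).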
DT40 TDP1 CPT: DT40-hTDP1 cell growth loss with CPT | chicken DT40 Tdp1-/-;hTDP1 cells + 20 nM CPT, ATP luminescence, 48 h | Potency, µM (top dose mostly 46.2 µM), inactives show at the top dose activity change, negative = growth inhibition, actives largely listed as inhibitors | 12% of 420,000 active | AID 686979; also: nearly all actives have a fitted effect of over 55% in size
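Chicken DT40 Tdp1-/- cells stably complemented with human TDP1 were seeded at 400 cells/well in medium containing 20 nM camptothecin, exposed to pin-transferred compounds, and grown at 37 °C for at least 48 hr. Viability was read as ATP luminescence.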
KB-V1 cytotox: KB-V1 MDR subline cytotoxicity; KB-V1 MDR cells viability, CellTiter-Glo, 72 h; Potency, µM (highest dose often 46.1 µM), most hits filed as cytotoxic; 3.4% of 400,000 active; AID 1347076; also: nearly all actives have a fitted effect of over 60% in size
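Cells of the MDR subline KB-V1 are plated, dosed with compound at multiple concentrations, and incubated 72 h at 37 degrees C; CellTiter-Glo is then added and luminescence read after 10 min.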
HT1080 IDH1KD tx: kills HT-1080 cells with IDH1 knockdown. Potency, µM (doses to about 46.1 µM), without a hit: at the highest dose activity, negative = toxicity, actives largely listed as cytotoxic. HT-1080 IDH1 knockdown viability, ATP luminescence, 48 h. 2% of 360,000 active;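 also: 0% = DMSO wells and -100% = cell-free medium wells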
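Cytotoxicity counter-line: IDH1KD HT-1080, 48 h, CellTiter-Glo. Curves classed by r2, magnitude and activity.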
TDP1 cell noCPT: qHTS for Inhibitors of human tyrosyl-DNA phosphodiesterase 1 (TDP1): qHTS in cells in absence of CPT | DT40 Tdp1-/- hTDP1 cells, no CPT, ATP luminescence, 48 h | Potency, µM (top dose mostly 46.2 µM), without a hit: top-dose activity change, negative = growth inhibition, actives largely listed as inhibitors | 15% of 420,000 active; also: nearly all actives have a fitted effect of over 55% in size
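Compound effects on proliferation are scored in DT40 Tdp1-/-;hTDP1 cells in the absence of CPT. ATP levels (CellTiter-Glo luminescence) are recorded after a ≥48 hr, 37 °C incubation.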
* = called active by the depositor; i = inactive; ? = inconclusive; nt = no result given; [ ] = remark or other dose. Calls follow the shape of the dose curve; as a rule, active = well fitted curve in the direction sought with a large enough effect; inconclusive = small, poorly fitted or top-dose-only effect, or another doubt; inactive = no such curve, though single readings can be large; an effect the other way counts as inactive or inconclusive. Unless noted, % is scaled to controls: 0 for no effect and ±100 for the full control effect; potency is read from the fitted curve at half-maximal effect.

SMILES | KB-3-1 tox | HT1080-NT tox | DT40 TDP1 CPT | KB-V1 cytotox | HT1080 IDH1KD tx | TDP1 cell noCPT
COc1ccc(NC(=O)c2ccco2)cc1NC(=O)c1ccc(C)cc1 | i | -4.5% | -14.0% | ? | -4.2% | ?
Cc1cccc(C(=O)OCC(=O)NCCCc2ccccc2)c1 | i | -4.1% | 28.8% | i | -16.1% | -2.3%
O=C(C1CC1)N1CCN(c2ccc([N+](=O)[O-])cc2-n2cccc2)CC1 | i | -19.1% | 11.6µM* | i | -26.6% | 13µM*
CNC(=O)c1ccsc1NC(=O)CS(=O)(=O)c1ccc(F)cc1 | i | 0.1% | ? | i | 7.6% | ?
O=c1[nH]c(=O)n(Cc2ccccc2)c2nc(-c3ccc(Oc4ccc(F)cc4)c([N+](=O)[O-])c3)n(CCO)c12 | ? | 20.6µM* | 16.4µM* | ? | ? | 18.4µM*
CCOC(=O)c1c(NC(=O)CSc2nnc(CNC(=O)c3ccco3)n2C)sc2c1CCC2 | i | -2.0% | -24.6% | 20.6µM* | -20.4% | ?
Cc1ccc(S(=O)(=O)C/N=C(/NC(=S)N(c2ccccc2)c2ccccc2)c2ccccc2)cc1 | i | -2.7% | ? | ? | 2.2% | -14.6%
CNc1ccc(-c2cc(OC)ccc2OC)cn1 | i | ? | -15.0% | i | 6.9% | -14.1%
CC1CCN(c2c(NCC3CCC(C(=O)NCc4ccccc4Cl)CC3)c(=O)c2=O)CC1 (configuration not stated) | i | 0.0% | -1.1% | i | 1.1% | -6.9%
Cn1c(Cn2cnc3ccccc32)nc2ccccc21 | i | -15.3% | -18.2% | i | ? | -28.9%
CCCC(=O)NC(=S)Nc1c(C)cc(Br)cc1C | 18.4µM* | 0.4% | ? | ? | -3.7% | 16.4µM*
COc1ccc([C@H]2CC(=O)C=C(c3cc(F)ccc3F)C2)cc1OC | i | -1.1% | ? | i | -10.8% | -51.8%
c1ccc(Cn2c(-c3ccccc3)nc3nc4ccccc4nc32)cc1 | i | 10.4% | 20.6µM* | ? | 0.3% | 23.1µM*
CC1(C)C2CCC1(CS(=O)(=O)Nc1ccc(S(=O)(=O)NC3CCCCC3)cc1)C(=O)C2 (configuration not stated) | i | -6.7% | ? | 16.4µM* | -9.5% | ?
Cc1ccc(C)c(-c2nn(-c3cc(N4CCN(CCO)CC4)ccc3[N+](=O)[O-])c(=O)c3ccccc23)c1 | i | -4.5% | ? | ? | -15.2% | 25.9µM*
COc1cc(OC)cc(-c2nnc(NC(=O)CCS(=O)(=O)c3ccc(F)cc3)o2)c1 | i | -6.1% | ? | i | -3.3% | ?
O=C(Nc1cccc(Cl)c1)c1ccc2c(=O)n3c(nc2c1)CCCCC3 | ? | ? | 23.1µM* | i | -11.9% | ?
COc1ccc(C(C)NC(=O)c2ccc(Cl)cc2)cc1OC (configuration not stated) | i | -8.8% | -4.1% | 20.6µM* | -7.1% | ?
O=C1C=C(c2cccc(OCc3ccccc3)c2)C[C@@H](c2ccc3c(c2)OCO3)C1 | i | 0.0% | -29.4% | i | -15.9% | -20.3%
Cc1ccc(C(=O)O/N=C(\N)c2ccccn2)c(C)c1 | ? | 16.4µM* | ? | ? | 14.6µM* | -23.6%
CCOc1ccc(S(=O)(=O)N2CCCCC2)cc1NC(=O)C1CCCC1 | i | -2.2% | -29.5% | ? | -1.2% | ?
COc1cccc(C(=O)Nc2ccccc2OC(F)(F)F)c1 | i | 22.4% | -3.0% | i | 14.1% | 7.7%
CCc1cc(C(=O)Nc2cc(Cl)ccc2N2CCN(C)CC2)sc1C | i | -4.0% | ? | i | -1.0% | 23.1µM*
CCOCCCNC(=O)c1ccc(-n2c(-c3ccccc3)cc3c2CCCCC3)cc1 | nt | nt | -17.5% | nt | nt | ?
COC(=O)c1cccc(Nc2c(-c3ccc(O)c(OC)c3)nc3nc[nH]n23)c1 | i | nt | ? | i | nt | ?
SMILES | KB-3-1 tox | HT1080-NT tox | DT40 TDP1 CPT | KB-V1 cytotox | HT1080 IDH1KD tx | TDP1 cell noCPT
O=C(NNC1=Nc2ccccc2SC1)c1ccccc1F | i | -19.0% | ? | ? | -28.5% | ?
COc1cc(-c2cc(OC)c3c(C)oc(C)c3c(=O)c2)ccc1OC(=O)c1ccc(C)cc1 | nt | nt | 5.17µM* | nt | nt | 5.8µM*
CCCCCOc1ccc(Cn2c(=O)oc3ccc(C)cc32)cc1OC | i | nt | 25.9µM* | ? | nt | 20.6µM*
CCOc1ccc(-n2c(=O)c3sccc3n(CC(=O)NCC3CCCO3)c2=O)cc1 (configuration not stated) | i | 17.9% | 4.6% | ? | 12.4% | 4.5%
COc1ccc(/C=C/C(=O)Nc2ccc(C(C)=O)cc2)cc1S(=O)(=O)N1CCOCC1 | i | 2.7% | 0.4% | ? | 6.6% | -21.5%
O=C(Nc1nc(-c2ccco2)c(-c2ccco2)s1)C1CCC1 | i | -1.1% | 14.6µM* | i | 0.2% | 18.4µM*
c1ccc(CCn2nnnc2C(c2cccs2)N2CCN(Cc3ccc4c(c3)OCO4)CC2)cc1 (configuration not stated) | i | -14.3% | ? | i | -26.7% | 23.1µM*
Cc1cccc(-c2nn3c(=O)cc(CN4CCN(S(=O)(=O)c5ccc(Cl)cc5)CC4)nc3s2)c1 | i | nt | 3.1% | i | nt | 16.4µM*
CCc1ccc(OCc2cc(=O)n3c4c(sc3n2)CCCC4)cc1 | i | nt | -26.7% | i | nt | ?
CCc1nnc(NC(=O)CSc2ncnc3scc(-c4ccc(C)cc4)c23)s1 | i | 4.6% | ? | 6.51µM* | 4.4% | ?
CCOC(=O)/C(C#N)=C/c1ccc(-c2ccsc2C(=O)OC)o1 | i | 5.4% | -24.0% | i | 13.0% | -11.9%
Cc1ccc(C)c(S(=O)(=O)c2cnc(SCC(=O)Nc3ccc(F)cc3F)[nH]c2=O)c1 | i | nt | nt | i | nt | nt
ClCc1nc2ccccc2n1Cc1ccccc1 | i | -2.2% | 10.3µM* | i | -11.9% | 7.31µM*
